Changes are numbered by the printed parent chain. Over roughly 24,000 sequences, “enrichment r” has its median near 0.99; the highest 2% begin near 3.7. For the sample, the highest values were picked, then their nearest neighbours and some sequences at random.
B1: chr12:56499883:56499884:+_ENSMUSG00000021024_ENSMUST00000021412|mus_mus|FALSE|FALSE (ssRNA)
RNA: GGGAGUUCUACAGUCCGACGAUCGAUAGUAAUGUGACGGUCAAAACCGGCGCUGGAACCCCGGGACAUGGCGUUCCUGCUAUUUUAAACACAGUCUGCACCCCGUAGCACACACACCAGGGACCCAAGCCCCCUCCCGGAAGUCAACAGAGGAUUGAGCAUCA
B2: chr8:110352747:110352748:+_ENSG00000120533_ENST00000521662|hu_mus|FALSE|FALSE (ssRNA)
RNA: GGGAGUUCUACAGUCCGACGAUCCAGGGCUCUGCCUUUUGGAGUGAUUUCAGCCACCAAGUCAUCAACAGUAACGUGUUCUAGUCCUUUUUCUUUAAUUACCUCUUUACAGUGUGCCUUUAGCUGAUCCUUCCAGCCGCACUCCAACAGAGGAUUGAGCAUCA
B3: chr6:31457689:31457690:+_ENSMUSG00000025609_ENSMUST00000142469|perfect_dup|motif|central (ssRNA)
RNA: GGGAGUUCUACAGUCCGACGAUCUGAUCAGGUCUACCAGGUUGCCUUUAGGAGGAGUCAUGCUGUCAGGAAAGAAAUUUACGGAGGUGUCAAAGAGCUGAGUUCUUUGAGCAUAGGUAUGAUCCACAUCUGAAAAGCCAUAAUCAACAGAGGAUUGAGCAUCA
B4: chr12:25667166:25667167:+_ENSMUSG00000036333_ENSMUST00000066652|mus_mus|motif|central (ssRNA)
RNA: GGGAGUUCUACAGUCCGACGAUCUCUUCCACAUAAUUUAUCACACUCUGUGAUAUAAGAACCGACAUUUUCACAGAAAUCGGUAGCCGACUUUAAUUCACCGUGUCACGGCCUGGCCGAAGACGGCGCCCUCAGCUCUGCAGACAACAGAGGAUUGAGCAUCA
B5: chr19:8913615:8913616:-_ENSMUSG00000071658_ENSMUST00000096259|mus_hu|mus_mus_mus_hu_False|1_8 (ssRNA)
RNA: GGGAGUUCUACAGUCCGACGAUCAGGGUACCAAAACCUUCUGCCUGAAAUGGGUGCCCCACCCAGUAGGGAGUUGCAGCUGAAAGUAUCUGAUGCAGAAGCAGUGACUAUACGAAAGGAGGCCCCUGAUGCUCAGACGAGAUCCAACAGAGGAUUGAGCAUCA
B6: chr2:241070490:241070491:-_ENSG00000172428_ENST00000607357|hu_mus|FALSE|FALSE (ssRNA)
RNA: GGGAGUUCUACAGUCCGACGAUCUCACAGACAUGGAGCACAUAGGACCGGGCGGCCUCACUGGACAUCAUCAUCAUCAAAAAGGUCUUCAAAAUCAUUAAAAAAGUCUGCAUGAACGGCCUUCUCAUUGGCUGCCAGGUCCAUCAACAGAGGAUUGAGCAUCA
B7: chr11:100882373:100882374:+_ENSMUSG00000019302_ENSMUST00000044721|mus_mus|FALSE|FALSE (ssRNA)
RNA: GGGAGUUCUACAGUCCGACGAUCUUCCUGGUUAGUGUUGAUUUCCUUCAGUUCAUUUUCAAUCUUCUCGAAAUUGGCCUCUAAGUCGAUCAUGUCCCGAGGGAAGGGCACCUCUGGGUUUUCACCGGUGUCCAUAAUUGGGAUCAACAGAGGAUUGAGCAUCA
B8: 90660906_90661026_1561_CDS_ENSG00000112182_ENST00000537989|human|control|control (ssRNA)
RNA: GGGAGUUCUACAGUCCGACGAUCAUCCCCCGCUCUGUCCUUGGCGUCAGGCUCAUCUCCAGACAGGCAGAGCGUGAUGCUCUCUUCCUCAUUCUCUUCACUGGGCGGCUCACUUUUAAUCUGCCCCCUGGCAAGCCCCGGCUUCAACAGAGGAUUGAGCAUCA
B9: chr2:119552488:119552489:+_ENSMUSG00000027304_ENSMUST00000028767|mus_hu|FALSE|FALSE (ssRNA)
RNA: GGGAGUUCUACAGUCCGACGAUCGAACAUCGCUUCUUUCCACUUCAUAAACUCACUUUCGGUGAAUUCUUGGUUUGAGACAAACUCUAAACGGAACACGCGUUGGUCAUUGCCAUGCCGUAGUUGCAGCCCUUUGUUUGUUCUCAACAGAGGAUUGAGCAUCA
B10: 98509248_98511339_722_CDS_ENSG00000140450_ENST00000268042|human|control|control (ssRNA)
RNA: GGGAGUUCUACAGUCCGACGAUCGUAUCCCUUUCUUUCAAUUUUGGCACUCAGCGAGACUGGACCAGAAGUGAAAAACCAACAGCCAACCAUUUUCUCUUGAGUUUUCAAUACAGGGGUUAAUAAUGCUGGUGUGUUGACAUCCAACAGAGGAUUGAGCAUCA
B11: chr16:45382771:45382772:-_ENSMUSG00000022661_ENSMUST00000163230|mus_mus|mus_mus_mus_hu_True|38_108 (ssRNA)
RNA: GGGAGUUCUACAGUCCGACGAUCCUGAGUGUUAUUGUAAGACAAAUGGACAGGGAGGGCAUGCUUCUCAAAAAAUGUGAGCUAUUGUCUAAGACUAACAAUAUUGCUCUAGCUAUAAAAAUAAGUUAAAUGAAUAAGUUAAGACAACAGAGGAUUGAGCAUCA
B12: chr3:8561242:8561243:+_ENSMUSG00000027500_ENSMUST00000029002|mus_hu|FALSE|FALSE (ssRNA)
RNA: GGGAGUUCUACAGUCCGACGAUCAACAACCAGCUCACAGUUUCCAAGUGGAAAAAUAUUCAGUAGCAUCAUGUACUUGUACUAUAGGUAAGAGCUUAAAAUGAACAUCAUCAAUCAUGGCAUCCACAAAUAAGCCACCUGACACAACAGAGGAUUGAGCAUCA
B13: chr16:45382771:45382772:-_ENSMUSG00000022661_ENSMUST00000163230|mus_mus|mus_mus_mus_hu_True|1_38 (ssRNA)
RNA: GGGAGUUCUACAGUCCGACGAUCCUGGGUCAUGUUAUAAGACAAAUGGACAGGGAGGGCAUGCUUCUCAAAAAAUGUGAGCUAUUGUCUAAGACUAACAAUAUUGCUCUAGCUAUAAAAAUAAGUUAAAUGAAUAAACAUUACCAACAGAGGAUUGAGCAUCA
B14: chr16:45382771:45382772:-_ENSMUSG00000022661_ENSMUST00000163230|mus_mus|mus_mus_mus_hu_True|38_88 (ssRNA)
RNA: B11 RNA with A27G, G30C, U31A, A33G, G36A, C50U
B15: chr16:45382771:45382772:-_ENSMUSG00000022661_ENSMUST00000163230|mus_mus|mus_mus_mus_hu_True|38_98 (ssRNA)
RNA: B11 RNA with A27G, G30C, U31A, A33G, G36A, A38G, A39G, A41C, A43C
B16: 107603385_107603505_2018_CDS_ENSG00000091136_ENST00000393561|human|control|control (ssRNA)
RNA: GGGAGUUCUACAGUCCGACGAUCGGAAUAUGGUAUGUUGUCAAUGAAAAACUCCAAAUAAGCCCCUUCAGGCACUCGGACGAAGCCGGCUCCAGUCCAGGAGGGAAUCCGGUCCUGGAUAUAUUGCCGCUCCACUAUGCUAACCAACAGAGGAUUGAGCAUCA

molecular target: T1, UNK ZnF1-3 (human, UniProt Q9C0B0 31-174); experiment: nsRBNS (natural sequence RNA bind-n-seq); RBNS binding buffer (assumed for nsRBNS): 25 mM Tris pH 7.5, 150 mM KCl, 3 mM MgCl2, 0.01% Triton X-100, 500 ug/ml BSA, 20 U/ml SUPERase-In, 4 C; UNK is unkempt and MSI1 is Musashi-1; names of the RNAs are library labels; protein concentration not given here; high values mean tight binding
T1 sequence: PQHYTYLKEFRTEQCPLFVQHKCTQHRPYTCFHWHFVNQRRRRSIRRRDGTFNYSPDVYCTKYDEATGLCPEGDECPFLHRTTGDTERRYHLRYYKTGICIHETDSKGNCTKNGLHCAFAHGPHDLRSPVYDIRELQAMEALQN

First: B1
Second: B2
The binding signal of the first is lower: 0.679 enrichment R for the first, 0.801 enrichment R for the second.

Going from B3 to B4, the binding signal falls from 1.63 enrichment R to 0.699 enrichment R.

Compared with B5, B6 is lower in binding signal: 1.25 enrichment R for the first, 0.924 enrichment R for the second.

Compared with B7, B8 is higher in binding signal: 0.394 enrichment R for the first, 0.641 enrichment R for the second.

Going from B9 to B10, the binding signal rises from 0.468 enrichment R to 1.16 enrichment R.

Compared with B11, B12 is lower in binding signal: 8.75 enrichment R for the first, 1.49 enrichment R for the second.

Going from B13 to B14, the binding signal rises from 6.59 enrichment R to 7.9 enrichment R.

Going from B15 to B16, the binding signal falls from 11.2 enrichment R to 0.989 enrichment R.

— PMC12136788
